Experimental data from ChEMBL document CHEMBL4888484, “Replenishing the malaria drug discovery pipeline: Screening and hit evaluation of the MMV Hit Generation Library 1 (HGL1) against asexual blood stage Plasmodium falciparum ,using a nano luciferase reporter read-out” (2022).
Screen size: about 4,800 compounds; about 420 (8.8%) showed an effect of 50% or more. The list comes from a sample in which strong results are over-represented; it also holds similar structures and randomly drawn compounds.

tested on: Plasmodium falciparum; test: Confirmatory screen in NF54 nanoGlo assay, in single point, at 2uM, 72h; format: functional, Erythrocyte; conditions: timepoint 72 hour

Row | Compound | % Inhibition
1 | CC(C)CS(=O)(=O)Nc1ccccc1C(N)=O | -5%
2 | CC(C)CC[C@@H](CCNCCN(C)C)c1ccc(Cl)cc1 | 96%
3 | Cc1cc(C(=O)Nc2cc(Br)c(=O)n(C)c2)no1 | -14%
4 | Cc1cc(-n2nnc3ccccc32)nc(C)n1 | 4%
5 | COc1cccc(CCC(=O)N2CCN3CCC2C3)c1F (centres undefined) | -15%
6 | CC(C)c1ccc2ncnc(N[C@H]3CCc4[nH]cnc4C3)c2c1 | 97%
7 | c1ccc(C(c2ccccc2)N2CCN(c3nn4cnnc4c4ccccc34)CC2)cc1 | 65%
8 | Cc1ccc(OCCCOc2ccc(CO)nc2)cc1C | 3%
9 | CCCNC(=O)CNC(=NC1CC1)NCc1ccccc1C | -3%
10 | N#CC1(C#N)C(c2ccc(Cl)cc2)C1(C#N)C#N | 11%
11 | c1csc(-c2noc(Cc3c[nH]c4ccccc34)n2)c1 | 21%
12 | CCOC(=O)c1c[nH]c2c(-c3ccccc3)nsc2c1=O | -5%
13 | Cc1nc2c(-c3ccco3)nc(=O)n(CC(=O)Nc3cccc4ccccc34)c2s1 | -8%
14 | COc1ccc(-c2cc3c(N4CCN(C)CC4)nccn3n2)cc1OC | 1%
15 | COc1cccc(C(=O)C[n+]2cc(-c3ccc(Br)cc3)n(C)c2N)c1 | -3%
16 | COCc1cc(=O)n(CC(=O)NCc2ccccc2Cl)c(N2CCCC2)n1 | -11%
17 | CCC(C)NCC(O)Cn1c(-c2ccccc2)c(-c2ccccc2)c2cc(C)ccc21 (centres undefined) | 92%
18 | Cc1nnc2ccc(S(=O)(=O)N(Cc3ccccc3F)c3cc(F)cc(F)c3)cn12 | -5%
19 | Cc1ccc(C(=O)N(Cc2cccc(F)c2)c2ccc(CC(=O)N[C@@H](C)c3ccccc3)cc2)cc1 | 81%
20 | CN([C@H]1CCc2ccccc21)S(=O)(=O)c1ccc2c(c1)CCC2 | 7%
21 | CC[C@@H](c1ccncc1)N(C)Cc1cc(-c2ccc(Cl)cc2)no1 | -6%
22 | CN(C)CCCNCc1ccccc1F | -2%
23 | O=C1C2C3C=CC(C3=C(c3ccccc3)c3ccccc3)C2C(=O)N1CCO (centres undefined) | -5%
24 | CC(C)C[C@H](N)C(=O)N1CC2CCCCC2C1 (some centres undefined) | -3%
25 | COc1ccc(CCNC(=O)CCCC(=O)NCc2ccccc2)cc1OC | -14%
26 | Cc1ccc(S(=O)(=O)Nc2ccccc2-c2nnc(-c3c(NS(=O)(=O)c4ccc(C)cc4)ccc4ccccc34)o2)cc1 | -14%

Row | Compound | % Inhibition
27 | Cc1cccc(C(=O)Nc2c(C#N)c(-c3ccccc3)c(-c3ccccc3)n2Cc2ccccc2)c1 | 3%
28 | COc1cc(NC(=O)N[C@@H](C)C(=O)N2CCc3ccccc32)cc(OC)c1 | 4%
29 | Cc1nc2ccccc2cc1OCc1ccc(F)cc1 | 3%
30 | N#Cc1nc(NC(=O)c2cc3c(s2)CCOC3)[nH]c1C#N | 3%
31 | Cc1ccc(NC(=O)Cn2c(=O)n(Cc3ccco3)c(=O)c3ccccc32)c(C)c1 | -12%
32 | COc1ccc2nc(N3CN(Cc4ccccc4)CN(c4nc5ccc(OC)cc5s4)C3)sc2c1 | 3%
33 | N#Cc1nc(COc2cccc(Cl)c2)oc1NC[C@H]1CCCO1 | -1%
34 | Clc1cc(CNCCc2ccccc2)ccc1OCc1ccccc1 | -6%
35 | Clc1ccc(Cn2cc(CNCCCn3ccnc3)c3ccccc32)c(Cl)c1 | 98%
36 | CN1c2cc(C(=O)N3CCc4ccccc4C3)ccc2C(=O)N2CCCC[C@H]21 | -6%
37 | COc1ccc2c(c1)OC13CCN(C)CC1C2C(C(=O)c1ccccc1OC)C(=O)N3 (centres undefined) | 57%
38 | Cc1cc(C)c(S(=O)(=O)N2CCC(C)(C(=O)NCc3ccc4c(c3)OCO4)CC2)cc1C | 3%
39 | COc1cc(=O)c(C(=O)N2CCC(C(N)=O)CC2)nn1-c1ccc(F)c(F)c1 | 3%
40 | CNC(=O)c1cnc(C=Cc2cnc(-c3cccnc3)s2)s1 | 0%
41 | CC(NC(=O)N1CCCCC1)(C(F)(F)F)C(F)(F)F | 7%
42 | COC(=O)c1c(NC(=O)[C@H]2CCCN(S(=O)(=O)c3cnn(C)c3C)C2)cnn1C | 4%
43 | C1=CCC(c2nc(-c3cnccn3)no2)C1 | -6%
44 | Cn1ncnc1CCNC(=O)NC(C1CCCC1)C1CCCC1 | 1%
45 | Cn1ccnc1C1CC(NC(=O)c2cc3c(s2)CCC3)CCO1 (centres undefined) | 0%
46 | COc1c2c(cc3c1[C@@H](C#CCOc1ccccc1)[N+](C)(C)CC3)OCO2 | 75%
47 | COc1cc(C)c2[nH]c3c(c(=O)c2c1)CN(CC(=O)Nc1ccc2c(c1)OCCO2)CC3 | 16%
48 | Cc1cc(C)n(-c2nnc(-c3ccccc3)c(-c3ccccc3)n2)n1 | 2%
49 | O=C1CCCc2nc3[nH]n(-c4ccccc4)c(=O)c3cc21 | 8%
50 | COc1cc(C(=O)Nc2scnc2C)cc(OC)c1OC | -1%
51 | Cc1ccc([C@@H]2C=C(C(=O)O)Nc3c(C(N)=O)nnn32)cc1 | -14%
52 | Cc1ccc(NC(=O)CN2CCC3(CC2)NC(c2ccc(OC(F)(F)F)cc2)=NO3)c(C)c1 | -5%

Row | Compound | % Inhibition
53 | COc1ccc(Cn2nc(C)n(-c3cccc(F)c3)c2=O)cc1 | -1%
54 | Cc1ccc(S(=O)(=O)N2CCC(c3csc(N)n3)CC2)cc1 | -9%
55 | Cc1nn(-c2nc3ccccc3[nH]2)c2c1[C@@H](c1cccnc1)CC(=O)N2 | 79%
56 | Clc1ccc(-c2onc3c2CCCC3)cc1 | 2%
57 | CCOC(=O)c1cc(F)cc(S(=O)(=O)Nc2ccnc3ncnn23)c1 | 34%
58 | COc1cc(Cl)c(C)cc1NC(=O)c1cc(=O)n(-c2ccc(C)cc2)[nH]1 | -8%
59 | Cc1nn(C)cc1S(=O)(=O)N1CCC[C@@H]1CCc1ccccn1 | -12%
60 | FC(F)(F)C1CN(c2nc(-c3ccccn3)nc3c2CCC3)C1 | 67%
61 | CC1(C)C[C@@H](NC(=O)COc2ccc(CO)cc2)CCO1 | -1%
62 | CC(C)OC(=O)N1C(=O)c2ccccc2NC1(C(F)(F)F)C(F)(F)F | -22%
63 | CC(=O)Nc1ccc(NC(=O)CN2CCCN(c3cncc(F)c3)CC2)cc1 | -1%
64 | COc1ccc(CNCCC2C(C)CN(C)C(C)C2Cc2ccccc2)cc1 (centres undefined) | 59%
65 | CCOc1ccc(NC(=O)c2ccc3c(c2)N(CC)[C@@H]2CCCCN2C3=O)cc1 | 7%
66 | O=C(c1ccc(O)cc1)C1CCN(C[C@H](O)C(F)(F)F)CC1 | 5%
67 | Cc1cc(-c2ccccc2)nc(O)c1S(C)(=O)=O | -3%
68 | Cc1nn(C)c(NC(=O)c2ccc(C(C)(C)C)cc2)c1C1=CCCCC1 | 15%
69 | Cc1ccc(C)c(C(=O)CN2Cc3ccccc3C2=N)c1 | 0%
70 | CC12CN(S(=O)(=O)c3ccc4c(c3)OCCO4)C3(C(=O)OCc4ccccc4)CC1CCC23C (centres undefined) | 59%
71 | COc1ccc(-c2cc3n(n2)C[C@@](C)(C(=O)NCc2ccccc2)N(Cc2ccc4c(c2)OCO4)C3=O)cc1 | 63%
72 | CCOC(=O)c1cn(CC)c2cc(NC3CCCCC3)c(F)cc2c1=O | 78%
73 | CC(C)CN(CC(C)(C)C)C(=O)c1cc[nH]n1 | -6%
74 | CCc1nc2cc(-c3noc(Cc4ccc(Cl)cc4)n3)ccc2o1 | -5%
75 | CNC(=O)c1cc(NS(=O)(=O)N2CCCCCC2)ccc1F | -8%
76 | Cc1cc(C(=O)Nc2ccc(Br)c(C)n2)no1 | -12%
77 | O=C(c1ccnn1C(F)F)N1N=CC[C@]1(O)C(F)(F)F | -5%
78 | c1ccc(N2CCN(CCN[C@H]3CCc4cc5c(cc43)CCC5)CC2)cc1 | 8%

Row | Compound | % Inhibition
79 | COc1ccc(CC(=N)Nc2cc3cc(OC)c(OC)cc3c(Cc3ccc(OC)c(OC)c3)n2)cc1OC | 80%
80 | Cc1cc(C(=O)NCC[C@H](C)n2nc(C)cc2C)c2c(-c3ccc(F)cc3)noc2n1 | -9%
81 | CC(C)c1cc(C(=O)N2CC3CC4CC3C2C4O)n[nH]1 (centres undefined) | 1%
82 | CC(C)(C)CC(=O)Nc1ccc2c(c1)C(N1CCCCC1)=Nc1ccccc1O2 | -13%
83 | Cc1ccc(CN(C)C2CCCCC2)o1 | -18%
84 | CN(C)CCN(C)c1ccc(Br)cc1NCc1cncn1C | 16%
85 | Cc1cc(C(=O)NCCCn2cccn2)nc(N2CCOCC2)n1 | 0%
86 | Cc1cc(C)nc(NCCC[C@H]2CCCCO2)n1 | -6%
87 | C[C@](O)(CNC(=O)Cn1nc2ccccn2c1=O)c1cccs1 | -1%
88 | Brc1cncnc1N1CCC[C@H](c2nnn[nH]2)C1 | -15%
89 | N#Cc1ccc(C(=O)N[C@H]2CCCc3c2cnn3-c2ccccn2)cc1 | 2%
90 | O=C(COc1ccccc1Cl)Nc1ccc(C2(c3ccc(NC(=O)COc4ccccc4Cl)cc3)c3ccccc3-c3ccccc32)cc1 | 0%
91 | O[C@H]1CNCC[C@@H]1Nc1cc(-c2ccccc2)nc2ccccc12 | 46%
92 | CN(C)c1c(F)c(F)c2cc3c(C(C)(C)C)nn(C)c3nc2c1F | 3%
93 | O=C(c1cc2ncccn2n1)N1CCc2ccccc2C1 | -3%
94 | C[C@@H](NC(=O)Nc1ccc(Cl)c(Cl)c1)C(=O)O | 5%
95 | COc1ccc(CC[C@](C)(O)c2cc(C(N)=O)no2)cc1 | -9%
96 | Cc1ccccc1NC(=O)N1CCN(C(=O)c2nonc2N)CC1 | -7%
97 | C=CCOC(=S)NC(=O)Cc1ccccc1Cl | 7%
98 | Cn1ccnc1[C@@H]1CCCN1S(=O)(=O)c1c2c(nn1C)CCCC2 | 4%
99 | CC1CCC(NC(=O)C(c2ccccc2)c2ccccc2)CC1 (centres undefined) | 10%
100 | COCc1c(Br)c(C)nc(O)c1C#N | -8%
101 | O=C(OCC(=O)N1CCN(Cc2ccccc2)CC1)c1nccc2ccccc12 | 1%
102 | COc1ccc(Cl)cc1C(=O)Nc1cc(C2CC2)nn1-c1nc(C)cc(=O)[nH]1 | 66%
103 | FCCn1ncnc1CN1CCCCC[C@H]1C1CCCCC1 | 4%
104 | COc1cccc(-c2nn(-c3nc(-c4ccccc4)cc(C(F)(F)F)n3)c(-c3cccc(OC)c3)c2Cl)c1 | 54%
